In the supplement of paper PMC12632987:
Over roughly 1,800 sequences, “median log2 fold change of GCK-ALFA target abundance (FLAG IP / Myc IP barcode read proportion)” has its median near 0.14; the lowest 2% begin near -0.84. Shown is part of a subset that was picked to be rich in the lowest values.

T1: TRAF2, Q12933
T1 chain: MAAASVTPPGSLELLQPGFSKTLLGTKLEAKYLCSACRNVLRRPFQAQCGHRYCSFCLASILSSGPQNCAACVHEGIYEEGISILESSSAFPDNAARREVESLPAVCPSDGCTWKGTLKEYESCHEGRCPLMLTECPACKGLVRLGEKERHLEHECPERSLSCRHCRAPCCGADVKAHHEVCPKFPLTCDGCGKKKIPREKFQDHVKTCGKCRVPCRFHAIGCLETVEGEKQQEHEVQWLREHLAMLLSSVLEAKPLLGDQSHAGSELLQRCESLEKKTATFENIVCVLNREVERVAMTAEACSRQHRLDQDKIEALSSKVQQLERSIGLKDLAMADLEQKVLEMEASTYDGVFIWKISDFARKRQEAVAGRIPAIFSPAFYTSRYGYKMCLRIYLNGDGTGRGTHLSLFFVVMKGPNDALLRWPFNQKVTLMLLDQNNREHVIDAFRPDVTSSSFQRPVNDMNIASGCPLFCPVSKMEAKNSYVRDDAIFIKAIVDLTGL

B1: traf2_out_20_3_2107 (protein)
chain: KELEEELEKELEEAIKLLEEAAKLADEETAKRLEELRKRVEASRELPYTDRLVALSEVRREVLALAQEAEAAGKEELAKVLEEAADELNKAMNLLMKIIE
B2: traf2_out_15_48_1346 (protein)
chain: DIEKEQKIASEIADDSDKLKDKVAKELEELQKKANPEEAAILDELIAAIRSGASLRTVRGLLLQAQPKFSPETAAKLKALAEEIDELIRENSKRYNEVLK
B3: traf2_out_18_117_1795 (protein)
chain: SEREEIIEELEELAERLGKAASELGKAVLDNWEKLTPEEKSEAMDVLADLSAVRRRAQELIHKIKTENIPVEEARKELEELKKEAEAALAAAEAKIARIK
B4: traf2_out_9_108_2595 (protein)
chain: MTEEEKEEETYEKILKLAKDFLERYDVSEELRADMEAAIEQAEKLRKEGEKRTANILIAISTARVAYEIGEEAVKDFLAELKKIDERSYNAAKRMVKLLK
B5: traf2_out_13_95_1087 (protein)
chain: SAETNAKINEIADKMMEKIEAILDKLSEEVADDPELKAEVEAAKELAITRGVNEAIHKLRELSKAHPEYKEKLDKAIDEIEKVKREASKEISKLLKEEKE
B6: traf2_out_6_3_2532 (protein)
chain: SHMSLLKDAKTVLENMGITTIEELKALVKAEVNAIKKLISRKDVDEADLAGARSVVALSRAMVEVAKETLPDFTEEDYEELNKLLEETEKLIKEREEKLK
B7: traf2_out_17_178_1748 (protein)
chain: NEEELKKIINEKNNEIADIAEKLAEEILKLAKEDPSISPETLALIEEARRNGSHNTAVALFLEASKNEETKKKVEELHKKASEEMNKLAKEREEAIEKYK
B8: traf2_out_11_104_639 (protein)
chain: LTREQAREFNDFAMAKEDEARAVAAELAAALEAAGETAAAARVRAALAHPGAGISTFRNLLEDLLPTLSPAAAAQARAAIARLAALQREVSAKLNELEAK
B9: traf2_out_6_156_2377 (protein)
chain: TKEEILKKAKEKIEKEIKKLAEASEEKKIKYISEIAGAVYKALQALREAGASVEEIKKAVEELKKVAEEEAKKAGLPEDTINLLLSSINAVGEVALREAE
B10: traf2_out_17_178_1665 (protein)
chain: TKEEERKKISELTDKLIDLAEAAADRALALAEREGDLSPEELAALREARRRGSATDVRALMRRWIPRLRSAAELGALLEEFEAEYRKLSKEIAEAYEKYE
B11: traf2_out_11_155_731 (protein)
chain: EKKEKARREIVDFAIEQGDELEAFVEALIKEVEKEDPELAKELRAVFEEHRKYSARSAALAAIDVLRKHGYEERAEELEKKIEEANKKASEFIKKIEEEL
B12: traf2_out_20_38_2042 (protein)
chain: EEEEKEEEQIELDVEIANEALDEVEERFAKWRAEGLSLEEIAERVKEEIRKAFKEAGLEEKLPEYLEQIDLVRDSPDAERLLERILARALALVRRKKREK
B13: traf2_out_20_38_2026 (protein)
chain: SMEEEEEKKLEELIKVAQEAYDEAEKKIEELKKEGKSIEEIAEIAKEEIERILSEEGLEEEKEELIEEVDLVLDSPDAERLIARILARAVALAHQKRLEK
B14: traf2_out_20_38_2028 (protein)
chain: SEEEEEKKRLEELIKVANEAYDKAEKKIAKLKAEGKTIEEIAEEAKEEVERILSEVGLEEEREELIEDIDRVLDSPDAERLIARILARAVALAYQKELQK
B15: traf2_out_5_189_2315 (protein)
chain: SAREEEQKALNEKAKEIGKEVTKLINEMKKEGKSWEEIAEKMLEKMKTLPVDDAALYSGIFYSIMLGEAIANNDEKLKEIAEKFREKAKELIKEKEKKEA
B16: traf2_out_17_162_1608 (protein)
chain: MELEEKLKKLKELLEELEKKLKRLEEKLKNIEKLSKEELSDLLVEASEARRKALEALEEIKKLKEKLDKEEYEKLSKRFEEIAEKFQRIANKFYKELEKK
B17: traf2_out_3_89_2292 (protein)
chain: SEERERKIRLARERAERYARGFEKSARRVAKEMLKEGYSLETLRGVLEAARTALVEVFREELRELGLSEEDIRELVEELERRLREIVEKVLEEAEKKRKE
B18: traf2_out_20_3_2164 (protein)
chain: SELEKKLEEELERALKLLKKAAELSDEETKKKLKELIERLKESRSLSPSDRLVVVSEVRREVLLLAQKAKAEGKEELAKLLEEAAEELNRAMQLLYEIIE
B19: traf2_out_13_95_1191 (protein)
chain: EEEKRKKYAERTNAIADELLDHADAKIAELEAATGDPELGAELRRVLDRGGVSALIHRIRELAKEDPAYREAYEAAAAELEAKRREAGRRVAEAEKEIEA
B20: traf2_out_17_162_1521 (protein)
chain: SPLEAELKALEAELEALKKKLEELKKKLENLDKMSKEELTDLLVEASEARRKALELAERLKRLKPLIGEERAGALIAEAEAIAEELQKIANKIYKKLEEK
B21: traf2_out_17_162_1578 (protein)
chain: EELKKELEELKKKLEELKKKLKEFEKKLPELPKMSYEELTDLLVEVSELKREARELAEKLEELGKKLGEEEIKKLVEEAKEIAEKLQKIANKIYKEIEKK
B22: traf2_out_20_3_2068 (protein)
chain: EELEKELEEALEKALALLKKAAALADPETAAELDALIKELKASKELSVSDRLVAVSAVRRRVLRLAEEAEAAGDAELAAVLNKAADALNRAAQLLYQILQ
B23: traf2_out_15_48_1358 (protein)
chain: STEALRETARKVADLIDATLDEVAKELKALLPKAKPEVKPILEEAIRVASTHRSINDTIALLEEAIKKSDPELAKELQELRDRLLATQKEASKLINETEK
B24: traf2_out_17_162_1493 (protein)
chain: SELEEKKKKLEKELKELKKKLKELEKKLENIEKLSKEELTDLLVEASELKRKARQLAEEYKKLLKKTGDKELEKLIKEAEELAERAQKIANKIYKEIEKK
B25: traf2_out_20_3_2136 (protein)
chain: SELEEELKKELEKAKKLLEKAAALADKETAAKLKALIKRLEASEELSPEDRLVEFSEIRREVLELALAAEAAGKAELAKLLNEAADALNKAMNLLMKIIE
B26: traf2_out_8_15_2548 (protein)
chain: SIKEAAEKDIARLKALSDGDKESLINTLLGMAKGELRLAKIYKEEGRKEEALRTLEYARIYAEAALELAKEIGSPRLEEIKKEVEELEKEIEELRKEIEA
B27: traf2_out_20_3_2212 (protein)
chain: EELRKKVEEELEKIRELLEKAKPRLPEEDYARLKELLERAEEALKEDPSDALVELSELKALLLRLSQEARAAGDEELAALLDEAADAANKAANLVYKILE
B28: traf2_out_20_38_2001 (protein)
chain: SAEEEEEEKLKKIIDVANEAYDEASKEIEELKAAGKSVEEIAEIVRAKVRELLTAAGLEEELEELLADIDRALSSPNALRLFARIRARAVALVKQKELNE
B29: traf2_out_1_27_1004 (protein)
chain: STEEERELLRRANREIGRASPEERVEVIVRALEEALARGLESPEHIAVVLILSLGEEEERRRAIEAAEEVLRAAGVSEEAIERMRRRVESGWARLDKLLA

Molecular target: T1, TRAF2, Q12933
Experiment: median log2 fold change of GCK-ALFA target abundance (FLAG IP / Myc IP barcode read proportion) (log2 ratio); each designed protein is fused to an ALFA-tag nanobody in HEK293 cells to bring the named protein to FLAG-tagged glucokinase (GCK); Myc marks an untargeted standard; higher = target protein stabilised (more abundant)
Conditions: target protein: 3xFLAG-MCP-GCK-ALFA reporter; HEK293 landing pad (RPLP)
Method in brief: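 The readout is target abundance, the per-binder median log2 ratio of FLAG to Myc barcode read proportions. It came from HEK293 landing-pad cells carrying a recombined ALFA-nanobody-fused binder library, induced with 2 μg mL^−1 doxycycline and transfected with a plasmid for a FLAG-tagged target and a Myc-tagged standard. After 48 h, lysates were immunoprecipitated with anti-FLAG and anti-Myc, and circular RNA barcodes were reverse transcribed, amplified and sequenced. Each barcode needed a proportion of at least 10^−7 in both replicates and each binder at least 3 barcodes per replicate, a pseudocount of 10^−6 was added, and the replicates were pooled.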

Row | Binder | median log2 fold change
1 | B1 | 0.327
2 | B2 | 0.203
3 | B3 | 0.171
4 | B4 | -0.632
5 | B5 | 0.249
6 | B6 | -1.3
7 | B7 | 0.486
8 | B8 | 0.214
9 | B9 | 0.122
10 | B10 | 0.057
11 | B11 | 0.0471
12 | B12 | -0.0369
13 | B13 | -0.0149
14 | B14 | -0.966
15 | B15 | 0.387
16 | B16 | -0.073
17 | B17 | -1.24
18 | B18 | -0.157
19 | B19 | 0.242
20 | B20 | 0.311
21 | B21 | 0.34
22 | B22 | -0.0614
23 | B23 | 0.33
24 | B24 | 0.47
25 | B25 | 0.345
26 | B26 | 0.203
27 | B27 | -0.0318
28 | B28 | -1.24
29 | B29 | 0.0667
